# Screen size: about 66,000 compounds; about 960 (1.5%) showed an effect of 50% or more. Many of the other results were omitted from the sample, so strong results are more common in it than they were.
# System: Trypanosoma brucei
# Assay: Trypanosoma brucei 72 hour study
# Type: functional, organism-based
# Set-up: scale not given: in the data most compounds retested in dose-response had high values
smiles,measurement,setting,value
COc1ccccc1CC1CCCN(CC(=O)NC2CC2)C1 (stereo not drawn),Percent Effect,"30.3 µM, […]",6.426%
CCN1C(=O)CC[C@]12CC[C@@H](NC(=O)c1cnccn1)CC2,Percent Effect,"30.3 µM, […]",-18.7%
CC(C)c1nnc2n1CC(CNC/C=C/c1ccccc1)CC2 (stereo not drawn),Percent Effect,"30 µM, 30.03 µM",7.913%
CC(C)c1ncc(CN2CCC(CO)C2)cn1.O=C(O)CC(O)(CC(=O)O)C(=O)O (stereo not drawn),Percent Effect,"30.3 µM, […]",-24.24%
O=C(NCc1cccnc1)N1CCC2(CC(=O)N(c3ccsc3)C2)C1.O=C(O)C(F)(F)F (stereo not drawn),Percent Effect,"30.3 µM, […]",-73.27%
Cc1ccsc1-c1cccc(-c2ccn(CC3CCNC3)n2)c1 (stereo not drawn),Percent Effect,"30 µM, 30.03 µM",33.01%
Cc1ccc(Oc2cc(F)ccc2O[C@@H]2CCC[C@@H](N)[C@H]2O)cc1,Percent Effect,"30.3 µM, […]",100.7%
N[C@@H]1CCC[C@@H](Oc2ccc(F)cc2Oc2cccc(F)c2)[C@@H]1O,Percent Effect,"30.3 µM, […]",3.71%
CNCc1cc(F)ccc1Oc1ccc(F)cc1,Percent Effect,"30.3 µM, […]",-17.97%
CN(C(=O)c1ccon1)[C@@H]1CCC[C@@H](Oc2ccccc2)[C@@H]1O,Percent Effect,"30.3 µM, […]",-27.68%
Cc1noc(C)c1C(=O)N[C@@H]1CC[C@@H](Oc2ccccc2)[C@@H]1O,Percent Effect,"30.3 µM, […]",-4.467%
N[C@@H]1CCC[C@@H](Oc2ccc(F)cc2Oc2ccccc2)[C@@H]1O,Percent Effect,"30.3 µM, […]",101.1%
Cc1noc(C)c1C(=O)N[C@@H]1CCC[C@@H](Oc2ccccc2)[C@@H]1O,Percent Effect,"30.3 µM, […]",5.859%
CN[C@@H]1CCC[C@@H](Oc2ccccc2Oc2ccc(C)cc2)[C@@H]1O,Percent Effect,"30.3 µM, […]",101%
Cc1cc(C)nc(N2CC[C@H](Oc3ccccc3F)[C@@H](O)CC2)n1,Percent Effect,"30.3 µM, […]",-2.702%
Cc1ccc(N2CC[C@H]3O[C@@H](C(=O)N4CCCCO4)CC[C@H]32)nn1.O=C(O)C(F)(F)F,Percent Effect,"30.3 µM, […]",-38.73%
Cc1cc(C(=O)N2CCc3nnc(N)cc3C2)c(C)n1-c1ccccc1,Percent Effect,10 µM,-23.32%
same,Percent Effect,"30.3 µM, […]",-29.37%
Cc1ccoc1-c1nnc(CN2CCn3c(C)nnc3C2)o1,Percent Effect,10 µM,-13.57%
same,Percent Effect,"30.3 µM, […]",-3.504%
CN(C)c1cc(C2CCCN(S(=O)(=O)c3cn[nH]c3)C2)ccn1 (stereo not drawn),Percent Effect,"30.3 µM, […]",-2.52%
Cc1cccc(CNc2cc(C3CCCNC3)ccn2)n1.Cl (stereo not drawn),Percent Effect,"30.3 µM, […]",3.917%
CCC1CN(C)c2ccccc2CN1C(=O)Nc1ccccc1OC (stereo not drawn),Percent Effect,"30.3 µM, […]",42.13%
CC(c1cccnc1)N(C)Cc1cc(O)c2cc(F)ccc2n1 (stereo not drawn),Percent Effect,"30 µM, 30.03 µM",-16.14%
Br.Cn1cc(CN2CCC(c3cc(COc4cccc(Cl)c4)[nH]n3)C2)cn1 (stereo not drawn),Percent Effect,"30.3 µM, […]",49.27%
O=C(O)C(F)(F)F.O=C(c1ccoc1)N1C[C@@H]2OCCN(c3ncccn3)[C@@H]2C1,Percent Effect,"30.3 µM, […]",-8.279%
Cc1ccc2[nH]c(-c3cn(C4CCNCC4)nn3)nc2c1C,Percent Effect,"30 µM, 30.03 µM",-22.65%
Cc1c(C)c(C)c2[nH]c(-c3cn(C4CCNCC4)nn3)nc2c1C,Percent Effect,"30 µM, 30.03 µM",91.25%
Cc1cccc2[nH]c(-c3cn(C4CCNCC4)nn3)nc12,Percent Effect,"30 µM, 30.03 µM",-21.72%
O=C(NCC1CC1)C1CCC2(CCN(C(=O)c3cccnc3)CC2)O1.O=C(O)C(F)(F)F (stereo not drawn),Percent Effect,"30.3 µM, […]",-34.45%
O=C([C@H]1C[C@@H]2CN(c3ncc(F)cn3)C[C@H]1O2)N1CCCC1,Percent Effect,"30.3 µM, […]",-1.674%
Cc1cccc(Cc2cc(C)nc(C3CCCNC3)c2)c1 (stereo not drawn),Percent Effect,"30.3 µM, […]",100.3%
Cc1cc(Cc2ccccc2C)cc(C2CCCNC2)n1 (stereo not drawn),Percent Effect,"30.3 µM, […]",49.51%
Cc1cc(Cc2ccccc2F)cc(C2CCCNC2)n1 (stereo not drawn),Percent Effect,"30.3 µM, […]",18.5%
Cc1cc(Nc2cnccn2)cc(C2CCCNC2)n1 (stereo not drawn),Percent Effect,"30.3 µM, […]",-9.252%
Cc1nc(C2CCCNC2)cc(N(C)CCc2ccccc2)n1 (stereo not drawn),Percent Effect,"30.3 µM, […]",33.93%
Cc1cc(Cc2ccccc2)cc(C2CCCNC2)n1 (stereo not drawn),Percent Effect,"30.3 µM, […]",2.708%
Cc1nc(NC2CCCCC2)cc(C2CCCNC2)n1.Cl (stereo not drawn),Percent Effect,"30.3 µM, […]",43.9%
Cc1cc(Cc2cccc(C(F)(F)F)c2)cc(C2CCCNC2)n1 (stereo not drawn),Percent Effect,"30.3 µM, […]",99.88%
Cc1cc(Cc2ccc(F)cc2)cc(C2CCCNC2)n1 (stereo not drawn),Percent Effect,"30.3 µM, […]",51.54%
CN1CC(=O)N(c2cnn(C)c2)CC12CCN(Cc1cccs1)C2.O=C(O)C(F)(F)F.O=C(O)C(F)(F)F (stereo not drawn),Percent Effect,"30 µM, 30.03 µM",-5.896%
Cc1nc(CN2C(=O)CCC23CCN(Cc2ccccn2)CC3)cs1.O=C(O)C(F)(F)F.O=C(O)C(F)(F)F,Percent Effect,"30.3 µM, […]",-6.926%
COCCN1C(=O)C[C@H]2[C@H]1CCN2Cc1ccc(OC)cc1.O=C(O)C(F)(F)F,Percent Effect,"30 µM, 30.03 µM",-19.5%
CC(C)CN1CCC(NC(=O)c2ccc(Cl)cc2Cl)CC1,Percent Effect,"30 µM, 30.03 µM",-12.53%
Cc1ncc(CNCCO)c2cc(C(=O)c3ccc(Br)cc3)oc12.Cl,Percent Effect,"30 µM, 30.03 µM",-4.371%
CCOCC1CN(CCc2ccccc2)Cc2c1cnn2C (stereo not drawn),Percent Effect,"30.3 µM, […]",62.26%
COCC1CN(CCc2ccc(OC)c(OC)c2)Cc2c1cnn2C (stereo not drawn),Percent Effect,"30.3 µM, […]",-2.73%
CCOCC1CN(CCOCc2ccccc2)Cc2c1cnn2C (stereo not drawn),Percent Effect,"30.3 µM, […]",-79.88%
O=C(O)C(F)(F)F.O=C1N(CC2CCCC2)CCC12CCN(c1ncc(F)cn1)CC2,Percent Effect,"30.3 µM, […]",-27.57%
Fc1ccccc1Sc1ccccc1CNC1=NCCN1.I,Percent Effect,"30 µM, 30.03 µM",6.107%
Cn1cccc1C(=O)N1C[C@@H]2C[C@@H](c3nc(C4CC4)cs3)O[C@@H]2C1.O=C(O)C(F)(F)F,Percent Effect,"30 µM, 30.03 µM",-16.96%
COc1ccc(-n2ccc(C(=O)NCCN3CCC(C)CC3)n2)cc1,Percent Effect,"30.3 µM, […]",26.29%
same,Percent Effect,"10 mM, 10 mM as filed; unlikely as a test dose",24.76%

# From ChEMBL document CHEMBL3988442, “University of Dundee, Small-Polar-MMV Screening Library” (2021)
